The full ranking holds about 2,900 compounds; the median of “NF-kB SEAP reporter activity, fold change vs agonist alone” is about 0.99, and the highest 2% start at about 2.6. This excerpt belongs to a sample that is enriched for the highest values.
Legend:
RAW-Dual [1] = assay: NF-kB SEAP reporter activity, fold change vs agonist alone; higher = enhanced NF-kB activity
Procedure, shortened: (§1)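 After 50 nL of library stock was delivered by pin tool to RAW-Dual macrophages (50,000 cells/well, DMEM, 384-well plates), a PRR agonist was added 1 h later and the plates were kept at 37 °C, 5% CO2. Twenty hours later, IRF was read from supernatant by QuantiLuc luminescence and NF-κB by QuantiBlue absorbance at 620 nm. Reporter activity is stated as fold change over agonist-alone wells. Wells with IncuCyte confluency under 70% of agonist controls in both mask sets were counted as cytotoxic.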

RAW-Dual [2] = assay: NF-kB SEAP reporter activity, fold change vs agonist alone; cytotoxicity flag (confluency mask): not cytotoxic; higher = enhanced NF-kB activity
Procedure, shortened: as §1

RAW-Dual [3] = assay: NF-kB SEAP reporter activity, fold change vs agonist alone; cytotoxicity flag (confluency mask): cytotoxic (confluency <70% of control); higher = enhanced NF-kB activity
Procedure, shortened: as §1

[4] = library stock concentration (final ~1000-fold dilution): 10 mM, cytotoxicity flag (confluency mask): not cytotoxic, agonist: Imiquimod (TLR7) […]
[5] = library stock concentration (final ~1000-fold dilution): 10 mM, cytotoxicity flag (confluency mask): not cytotoxic, agonist: MPLA (TLR4) […]
[6] = agonist: ODN 1826 (TLR9) 0.5 ug/mL
[7] = agonist: Pam2CSK4 (TLR2/6) 0.1 ug/mL
[8] = agonist: Pam3CSK4 (TLR2/1) 0.1 ug/mL
[9] = library stock concentration (final ~1000-fold dilution): 10 mM, cytotoxicity flag (confluency mask): cytotoxic (confluency <70% of control), agonist: Imiquimod (TLR7) […]
[10] = library stock concentration (final ~1000-fold dilution): 10 mM, cytotoxicity flag (confluency mask): cytotoxic (confluency <70% of control), agonist: MPLA (TLR4) […]

Compound: C#Cc1cccc(Nc2ncnc3cc4c(cc23)OCCOCCOCCO4)c1
- NF-kB SEAP reporter activity (RAW-Dual [1]; [4]): 1.06
- NF-kB SEAP reporter activity (RAW-Dual [1]; [5]): 1.53

Compound: COc1cc2ncnc(Nc3cc(Br)c(O)c(Br)c3)c2cc1OC
- NF-kB SEAP reporter activity (RAW-Dual [1]; [4]): 0.787
- NF-kB SEAP reporter activity (RAW-Dual [1]; [5]): 1.53

Compound: C#Cc1cccc(Nc2ncnc3cc4c(cc23)OCCOCCOCCO4)c1 (library stock concentration (final ~1000-fold dilution): 10 mM)
- NF-kB SEAP reporter activity (RAW-Dual [2]; agonist: LPS (TLR4) 0.1 ug/mL): 1.8
- NF-kB SEAP reporter activity (RAW-Dual [2]; [6]): 0.972
- NF-kB SEAP reporter activity (RAW-Dual [2]; [7]): 1.16
- NF-kB SEAP reporter activity (RAW-Dual [2]; [8]): 1.44

Compound: COc1cc2ncnc(Nc3cc(Br)c(O)c(Br)c3)c2cc1OC (library stock concentration (final ~1000-fold dilution): 10 mM)
- NF-kB SEAP reporter activity (RAW-Dual [2]; agonist: LPS (TLR4) 0.1 ug/mL): 2.14
- NF-kB SEAP reporter activity (RAW-Dual [2]; [6]): 0.951
- NF-kB SEAP reporter activity (RAW-Dual [2]; [7]): 0.984
- NF-kB SEAP reporter activity (RAW-Dual [2]; [8]): 0.757

Compound: C#Cc1cccc(Nc2ncnc3cc(OC)c(NC(=O)N4CC5CCN(C)C5C4)cc23)c1 (stereo not given) (library stock concentration (final ~1000-fold dilution): 10 mM)
- NF-kB SEAP reporter activity (RAW-Dual [2]; agonist: LPS (TLR4) 0.1 ug/mL): 3.99
- NF-kB SEAP reporter activity (RAW-Dual [2]; [6]): 0.205
- NF-kB SEAP reporter activity (RAW-Dual [2]; [7]): 0.732
- NF-kB SEAP reporter activity (RAW-Dual [2]; [8]): 0.783

Compound: COc1cc2ncnc(Nc3cccc(Cl)c3F)c2cc1OC(=O)N1CCN(C)CC1C (stereo not given)
- NF-kB SEAP reporter activity (RAW-Dual [1]; [4]): 0.868
- NF-kB SEAP reporter activity (RAW-Dual [1]; [5]): 1.05

Compound: C#Cc1cccc(Nc2ncnc3cc(OC)c(OCCCCCCC(=O)NO)cc23)c1 (library stock concentration (final ~1000-fold dilution): 10 mM)
- NF-kB SEAP reporter activity (RAW-Dual [3]; agonist: LPS (TLR4) 0.1 ug/mL): 7.09
- NF-kB SEAP reporter activity (RAW-Dual [3]; [6]): 1.67
- NF-kB SEAP reporter activity (RAW-Dual [3]; [7]): 0.682
- NF-kB SEAP reporter activity (RAW-Dual [3]; [8]): 1.41

Compound: C#Cc1cccc(Nc2ncnc3cc(OC)c(OCCCCCCC(=O)NO)cc23)c1
- NF-kB SEAP reporter activity (RAW-Dual [1]; [9]): 1.4
- NF-kB SEAP reporter activity (RAW-Dual [1]; [10]): 1.87

Compound: COc1cc2ncnc(Nc3ccc(O)c(Br)c3)c2cc1OC (library stock concentration (final ~1000-fold dilution): 10 mM)
- NF-kB SEAP reporter activity (RAW-Dual [2]; agonist: LPS (TLR4) 0.1 ug/mL): 2.33
- NF-kB SEAP reporter activity (RAW-Dual [2]; [6]): 1.17
- NF-kB SEAP reporter activity (RAW-Dual [2]; [7]): 0.685
- NF-kB SEAP reporter activity (RAW-Dual [2]; [8]): 1.19

Compound: C#Cc1cccc(Nc2ncnc3cc(OCCOC)c(OCCOC)cc23)c1.Cl
- NF-kB SEAP reporter activity (RAW-Dual [1]; library stock concentration (final ~1000-fold dilution): 2 mM, cytotoxicity flag (confluency mask): not cytotoxic, agonist: Imiquimod (TLR7) […]): 0.949
- NF-kB SEAP reporter activity (RAW-Dual [1]; library stock concentration (final ~1000-fold dilution): 2 mM, cytotoxicity flag (confluency mask): not cytotoxic, agonist: MPLA (TLR4) […]): 1.39

Compound: COc1cc2ncnc(Nc3ccc(O)c(Br)c3)c2cc1OC
- NF-kB SEAP reporter activity (RAW-Dual [1]; [4]): 1.45
- NF-kB SEAP reporter activity (RAW-Dual [1]; [5]): 1.78

Compound: C#Cc1cccc(Nc2ncnc3cc(OCCOC)c(OCCOC)cc23)c1
- NF-kB SEAP reporter activity (RAW-Dual [1]; [4]): 1.02
- NF-kB SEAP reporter activity (RAW-Dual [1]; [5]): 1.88

Compound: COc1cc2ncnc(Nc3cccc(Cl)c3)c2cc1OC
- NF-kB SEAP reporter activity (RAW-Dual [1]; [9]): 1.58
- NF-kB SEAP reporter activity (RAW-Dual [1]; [10]): 1.42

Compound: C#Cc1cccc(Nc2ncnc3cc(OCCOC)c(OCCO)cc23)c1.Cl
- NF-kB SEAP reporter activity (RAW-Dual [1]; [4]): 1.81
- NF-kB SEAP reporter activity (RAW-Dual [1]; [5]): 2.51

Compound: COc1cc2ncnc(Nc3ccc(O)cc3)c2cc1OC
- NF-kB SEAP reporter activity (RAW-Dual [1]; [4]): 1.05
- NF-kB SEAP reporter activity (RAW-Dual [1]; [5]): 1.16

Reference: the supplement of paper PMC10037445
